From PubChem BioAssay (NCATS)
Records with an inconclusive call do not appear. A call without a number means that no potency is given here. The source made the active and inactive calls. Calls come from the whole dose curve; as a rule, active = well fitted inhibition curve with a large enough effect; inconclusive = small, poorly fitted or top-dose-only effect; inactive = flat fitted curve, though single readings scatter.

Target: Calcium and integrin-binding protein 1 (Homo sapiens) (UniProt Q99828)
Sequence (Q99828 whole entry, looked up): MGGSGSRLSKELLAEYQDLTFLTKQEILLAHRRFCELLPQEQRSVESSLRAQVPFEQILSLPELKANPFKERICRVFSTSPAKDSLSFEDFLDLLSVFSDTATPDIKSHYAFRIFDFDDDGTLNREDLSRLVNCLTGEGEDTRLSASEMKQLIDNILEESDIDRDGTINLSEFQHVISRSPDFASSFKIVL
Assay: Primary qHTS for Identification of Calcium Integrin Binding Protein 1 (CIB1) Competitor (AID 1508620); note: top concentration of the series differs between compounds
Details: CIB1-GST / FITC-alphaIIb peptide fluorescence polarization; series mostly up to 114 µM
Procedure, shortened: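 Fluorescence polarization competition: GST-tagged CIB1 (1 uM final) preincubated with compound 15 min at room temperature, then FITC-labelled alphaIIb peptide (100 nM final) added. After 15 min at room temperature, polarization read at Ex 480/Em 540.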

| SMILES | Potency |
| --- | --- |
| Cc1cc(NS(=O)(=O)c2ccc(NC(=O)Cc3ccc(C)c(C)c3)cc2)no1 | inactive |
| CS(=O)(=O)N1CCN(c2nc(-c3ccc(Br)cc3)cs2)CC1 | inactive |
| COc1ccccc1NS(=O)(=O)c1cc(NC(=O)c2ccccc2)ccc1N1CCCC1 | inactive |
| Cc1nc(C2=NC(c3ccccc3Cl)C3=C(CCCC3=O)N2)cs1 (stereo not given) | inactive |
| Cc1ccc2nc3sc(C(=O)NC4CCCCC4)cc3cc2c1 | inactive |
| O=C(CNC(=O)c1ccc(Cl)c(C(F)(F)F)c1)OC(C(=O)Nc1cc(C(F)(F)F)ccc1Cl)c1ccccc1 (stereo not given) | inactive |
| Nc1nc(Nc2cc(F)cc(F)c2)nc(NC2CCCC2)n1 | inactive |
| Cc1cc2c(s1)c1cnn(Cc3cc(F)ccc3C)c(=O)c1n2C | inactive |
| O=C(Nc1ccc2ccccc2c1)Nc1nnc(C2CCCCC2)s1 | inactive |
| Cn1c2cc(Br)sc2c2cnn(Cc3ccc(F)cc3)c(=O)c21 | inactive |
| Cc1cc(-c2nnc3n2CCCCC3)c(C)n1-c1ccc(C#N)cc1 | inactive |
| Cc1ccc(OCCn2c(CCNC(=O)c3cc(F)cc(F)c3)nc3ccccc32)cc1 | inactive |
| COc1cccc(C2c3c(ncn(-c4ccccc4)c3=N)Oc3ccc4ccccc4c32)c1 (stereo not given) | inactive |
| COc1cccc(-c2nnc3n2N=C(c2c(OC)cccc2OC)CS3)c1OC | inactive |
| Cc1ccccc1S(=O)(=O)N1CCc2cc(-c3nc(NC(=O)Cc4ccc5c(c4)OCO5)sc3C)ccc21 | inactive |
| COc1cc(OC)cc(-c2nnc3n2N=C(c2c(OC)cccc2OC)CS3)c1 | inactive |
| Cc1ccc(Cn2ncc3c4sc(C)cc4n(C)c3c2=O)cc1 | inactive |
| O=C(Nc1ccccc1)c1cccs1 | inactive |
| O=C(Cc1ccc(Cl)c(Cl)c1)Nc1ccc(S(=O)(=O)Nc2ccccc2)cc1 | inactive |
| Cc1ccnc(NC(=S)N2CCN(c3ncc(C(F)(F)F)cc3Cl)CC2)c1 | inactive |

| SMILES | Potency |
| --- | --- |
| CSc1cnc(-c2ccccc2C(C)C)nc1NCc1ccc(-c2cccnc2)cc1 | inactive |
| Cc1cccc(C)c1-n1c(SCC(=O)Nc2ccc(F)cc2)nnc1-c1cccc([S+](=O)([O-])N2CCCC2)c1 | inactive |
| CCNC(=O)C1CCN(C(=O)C(C)(C)NC(=O)Nc2ccccc2Cl)CC1 | inactive |
| COc1ccc(C2=Nn3c(nnc3-c3ccc(OC)c(OC)c3)SC2)cc1OC | inactive |
| O=C(Nc1cc(F)cc(F)c1)Nc1nnc(-c2ccncc2)s1 | inactive |
| Cc1cc(C)nc(NC(=S)N2CCN(c3cccc(S(C)(=O)=O)c3)CC2)c1 | inactive |
| CN(c1cccc2cccnc12)S(=O)(=O)c1ccccc1 | inactive |
| CNC(=O)C1CCN(c2nc(-c3ccc(Br)cc3)cs2)CC1 | inactive |
| FC(F)(F)c1ccccc1-c1nccc(NCc2ccc(-c3cccnc3)cc2)n1 | inactive |
| CC(=O)Nc1sc2c(c1-c1cncnc1)CCNC2 | inactive |
| CC(=O)NC(c1cc(F)c2cccnc2c1O)C(C)C (stereo not given) | inactive |
| O=S(=O)(Nc1ccccc1)c1ccc(O)c2ncccc12 | inactive |
| CN1CCN(c2cccc(Nc3nn4c(=O)c5ccccc5nc4s3)c2)CC1 | inactive |
| COC/C=C/c1cc(F)c(S(=O)(=O)N2CCN(S(=O)(=O)c3ccc4c(c3)OCCO4)CC2)cc1F | inactive |
| CC(=O)c1ccc(N2CCN(S(=O)(=O)c3ccc4c(c3)n(C)c(=O)n4C)CC2)cc1 | inactive |
| O=C(Cn1nc(-c2ccc(C(F)(F)F)cc2)ccc1=O)NCCc1ccccc1 | inactive |
| O=C(CNC(=O)c1ccncc1)OC(C(=O)Nc1cc(C(F)(F)F)ccc1Cl)c1ccccc1 (stereo not given) | inactive |
| CCOc1ccc(CCNC(=O)c2cc3sccc3n2Cc2ccncc2)cc1OCC | inactive |
| Cc1cc(N[S+](=O)([O-])c2ccc(NC(=O)Cn3c(=O)oc4ccc(Cl)cc43)cc2)no1 | inactive |
| Brc1ccccc1-c1nc(NCc2ccc(-c3cccnc3)cc2)c2ccccc2n1 | inactive |
